The record followed here is publication PMC12136788.

In all, about 5,800 sequences were measured (“enrichment r”: median about 0.68, highest 2% from about 11 on). The full list was thinned out, with the highest values kept by preference.

The labels stand for the following.
B1: ENSG00000136451:be:win_3151|3pUTR|ENSG00000136451|bound_else_gene|NA|bound_elsewhere_windowed (ssRNA)
RNA: GGGAGUUCUACAGUCCGACGAUCUGAGACAGACUUCCUACAUCAGGGACAGGUAUCUGUGUGUCAUUAUACAAAACAGUUCUAGGGGGUUGAACUACAUAGUAAAAAAAUAAAAUAAAUAGUACUUAGUGUAAAAUAAUUUUACAACAGAGGAUUGAGCAUCA
B2: chr17:57972098:57972209:-|3pUTR|ENSG00000136451|unk|FALSE|bound_elsewhere (ssRNA)
RNA: GGGAGUUCUACAGUCCGACGAUCCUAGAAUGUGGUUGUCAGAACCCUGAAAGUAUUAGUUCUAAAAAAAAAAAGAUAUAUACUAGAAGUAAUUGUUUUAUCAAUUCAUUGUAUAAUAAACAGGAGUGAGACUUCAUUGUAUGACAACAGAGGAUUGAGCAUCA
B3: ENSG00000136451:be:win_3201|3pUTR|ENSG00000136451|bound_else_gene|NA|bound_elsewhere_windowed (ssRNA)
RNA: GGGAGUUCUACAGUCCGACGAUCAACAGUUCUAGGGGGUUGAACUACAUAGUAAAAAAAUAAAAUAAAUAGUACUUAGUGUAAAAUAAUUUUAUAAAUGAUCUUUUGUACUUUAGGACAUUAAAUUGUACAACUUUUGUAUAUCAACAGAGGAUUGAGCAUCA
B4: ENSG00000136451:be:win_3101|3pUTR|ENSG00000136451|bound_else_gene|NA|bound_elsewhere_windowed (ssRNA)
RNA: GGGAGUUCUACAGUCCGACGAUCUUCCAUUUAUACCCUACUGUGUCAGUUCAAGCAUCAAAAUACCUUGCAUCUGAGACAGACUUCCUACAUCAGGGACAGGUAUCUGUGUGUCAUUAUACAAAACAGUUCUAGGGGGUUGAACAACAGAGGAUUGAGCAUCA
B5: ENSG00000136451:be:win_3251|3pUTR|ENSG00000136451|bound_else_gene|NA|bound_elsewhere_windowed (ssRNA)
RNA: GGGAGUUCUACAGUCCGACGAUCCUUAGUGUAAAAUAAUUUUAUAAAUGAUCUUUUGUACUUUAGGACAUUAAAUUGUACAACUUUUGUAUAUAUAAAAGCUUAGGAACUUUCUGUUUAGCAGGAAGGCAACACAUUCCUACACAACAGAGGAUUGAGCAUCA
B6: chr15:60490033:60490134:-|3pUTR|ENSG00000069667|unk|FALSE|unique (ssRNA)
RNA: GGGAGUUCUACAGUCCGACGAUCUGCUGGAUUUGGGACAUGCUUUUCUCUUUAAAUACAUAAUAUCAUUAUAUAAAUUAUUCUAGAGUGUAUUUAAUUAGGAUAAAAUUACUUCCUUAGUAUGGAUAUUUGACAUCUAUAGGGCAACAGAGGAUUGAGCAUCA
B7: chr3:129431351:129431457:-|3pUTR|ENSG00000129071|unk|total|mutant (ssRNA)
RNA: GGGAGUUCUACAGUCCGACGAUCACUUCAAAAAAGCUUAAUUAAGUACAACCAACCACCUUUCCAGCCACCGAGAUUUUAAUCCGCCCAACCCGAAGCCCCGUGUGUGUGCUUUCUUAAUGUGUGUGCCAAUGGUGGAUCUUUCAACAGAGGAUUGAGCAUCA
B8: chr11:61873518:61873813:-|three_prime_utr|ENSG00000221968|control|control|control (ssRNA)
RNA: GGGAGUUCUACAGUCCGACGAUCCCCUCACAUGUGUAUUCAGCAGCCCUAUGGCCUUGGCUCUGGGCCUGAUGGGACAGGGGUAGAGGGAAGGUGAGCAUAGCACAUUUUCCUAGAGCGAGAAUUGGGGGAAAGCUGUUAUUUCAACAGAGGAUUGAGCAUCA
B9: chr1:225494445:225494546:-|3pUTR|ENSG00000154380|msi1|total|mutant (ssRNA)
RNA: GGGAGUUCUACAGUCCGACGAUCUUGGGUGUUCCCUCUUCUUAUUUUCUCUCUGCCCACCUUGACACAGUAACUUCCUCUUACCGUCAAGAUGAUGAUUAAGUGUUUAAUUUUUAUUCCAUUUUGUUCUGCAACACGUUCAGGCAACAGAGGAUUGAGCAUCA
B10: ENSG00000070961:be:win_5551|3pUTR|ENSG00000070961|bound_else_gene|NA|bound_elsewhere_windowed (ssRNA)
RNA: GGGAGUUCUACAGUCCGACGAUCAAUUGUACAUUUAUUCAUCAGGUAUUUAUAGUGAAUCAUACUGUAAAAAAGAGGUAGCAUGAUAUGCUGGAAAGCAUAUUAGACUAGGAGUCAAGACCUGGUUUCUAGUCUUGGUUUUGCCAACAGAGGAUUGAGCAUCA
B11: chr6:52791370:52791857:-|three_prime_utr|ENSG00000243955|control|control|control (ssRNA)
RNA: GGGAGUUCUACAGUCCGACGAUCGCUAAUGAACUCUUUCAAAUUAUAUGCUAAUUAAAUAAUACAACUCCUAUUCGCUGACUUAGUUAAAAUUGAUUUGUUUUCAUUAGGAUCUGAUGUGAAUUCAGAUUUCCAAUCUUCUCCCAACAGAGGAUUGAGCAUCA
B12: chr16:18805221:18805325:-|3pUTR|ENSG00000157106|unk|FALSE|bound_elsewhere (ssRNA)
RNA: GGGAGUUCUACAGUCCGACGAUCAAGAAUUCUAUGUUCUGAAAUGCACACUUUUAGAAUGUUUUUCUUUGAAAACAGGCUAAUAGUUUUUUCUUUUUUUGACAAAGUUUCAGCUCCUCUUUAAAGUUAUUGUGUCAUUUUUCUCAACAGAGGAUUGAGCAUCA
B13: chr11:58422334:58423261:-|CDS|ENSG00000172365|control|control|control (ssRNA)
RNA: GGGAGUUCUACAGUCCGACGAUCACACACUAGUGAGGUGAUUCUGGUUUUUAUGUCAAGCUUUAAUAUCUUUUUUGUUCUUCUAGUUAUCUUUAUCUCCUACUUGUUCAUAUUCAUCACCAUCUUGAAGAUGCAUUCAGCUAACAACAGAGGAUUGAGCAUCA
B14: chr3:125228010:125228111:-|3pUTR|ENSG00000163848|msi1|FALSE|unique (ssRNA)
RNA: GGGAGUUCUACAGUCCGACGAUCAGUUCUCUUCAUAUUUCAUAACUACAUUUCAAUAAUUCUAAACUUUCUACAUUGAUUUUUAGAUACUUAUUUUUCAAGCUUGGUUUCUCAGCUGAUCAGAUGAAUUUAUUCAACUUCAAUCAACAGAGGAUUGAGCAUCA
B15: chr12:64147824:64147925:+|3pUTR|ENSG00000196935|unk|FALSE|unique (ssRNA)
RNA: GGGAGUUCUACAGUCCGACGAUCCAUCUCUGUGGUGUCUUUGUUCCUUUCCUUUCAUUCAUCACUACUUUCUCCUUGACAGCUAGCUUGCAUUAAAUAAUGUGAAACUUUUACCUUUAAAAUAUUUUUUUAUCUCACUUUCAUCAACAGAGGAUUGAGCAUCA

In the test the target is T1, UNK ZnF1-6 (called full-length) (human, UniProt Q9C0B0 30-357).
T1 sequence: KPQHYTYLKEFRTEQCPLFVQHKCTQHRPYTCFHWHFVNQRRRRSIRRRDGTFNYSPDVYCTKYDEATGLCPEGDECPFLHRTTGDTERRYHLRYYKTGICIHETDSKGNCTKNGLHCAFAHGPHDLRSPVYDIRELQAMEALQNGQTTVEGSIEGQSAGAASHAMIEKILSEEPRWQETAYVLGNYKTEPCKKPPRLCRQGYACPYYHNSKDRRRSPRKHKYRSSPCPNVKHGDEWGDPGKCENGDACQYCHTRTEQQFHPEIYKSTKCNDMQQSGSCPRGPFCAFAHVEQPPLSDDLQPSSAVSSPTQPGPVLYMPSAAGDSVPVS
Put plainly: nsRBNS (natural sequence RNA bind-n-seq); RBNS binding buffer (assumed for nsRBNS): 25 mM Tris pH 7.5, 150 mM KCl, 3 mM MgCl2, 0.01% Triton X-100, 500 ug/ml BSA, 20 U/ml SUPERase-In, 4 C; UNK is unkempt and MSI1 is Musashi-1; names of the RNAs are library labels; protein concentration not given here; high values mean tight binding.
For B1, the binding signal amounted to 44 enrichment R.

B2 gave a binding signal of 4.83 enrichment R.

B3 yielded a binding signal of 96.7 enrichment R.

With B4, the binding signal is 0.463 enrichment R.

As for B5, the binding signal stood at 6.05 enrichment R.

The molecule B6 gave a binding signal of 4.69 enrichment R.

Molecule B7 had a binding signal of 0.636 enrichment R.

In turn, B8 displayed a binding signal of 1.12 enrichment R.

Regarding B9, the binding signal is 0.642 enrichment R.

B10 had a binding signal of 0.3 enrichment R.

B11 came in with a binding signal of 6.55 enrichment R.

B12 returned a binding signal of 0.773 enrichment R.

B13 showed a binding signal of 12.5 enrichment R.

Take B14: the binding signal is 3.33 enrichment R.

B15 came in with a binding signal of 10.6 enrichment R.
